Rows were chosen to be rich in hits. Some 3.3% of all compounds tested hit in one or more screens of this group.
HNF4A DNA FP: change in binding of human HNF4 alpha to DNA; P41235; HNF4a-FITC DNA binding, fluorescence polarization, 1 h; activity change, % at 10 µM; hit rate 0.3% among 360,000; in the data active = activity change above about 30%, passing the limit was not always enough
Target sequence (P41235 whole entry, looked up): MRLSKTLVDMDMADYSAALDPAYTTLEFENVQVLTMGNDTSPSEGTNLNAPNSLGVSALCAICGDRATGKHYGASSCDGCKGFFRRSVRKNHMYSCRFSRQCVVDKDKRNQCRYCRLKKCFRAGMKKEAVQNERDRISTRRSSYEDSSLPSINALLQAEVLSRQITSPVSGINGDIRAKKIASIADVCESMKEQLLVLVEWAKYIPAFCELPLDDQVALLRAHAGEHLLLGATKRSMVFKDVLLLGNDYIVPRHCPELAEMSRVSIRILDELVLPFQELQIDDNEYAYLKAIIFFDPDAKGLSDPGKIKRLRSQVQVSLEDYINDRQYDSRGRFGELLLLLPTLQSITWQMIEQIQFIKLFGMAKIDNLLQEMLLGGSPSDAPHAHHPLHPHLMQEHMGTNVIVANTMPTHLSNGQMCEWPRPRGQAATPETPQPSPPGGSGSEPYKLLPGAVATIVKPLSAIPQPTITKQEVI
PHOSPHO1 inh: PHOSPHO1 (human) inhibition. recombinant PHOSPHO1, absorbance phosphatase assay. hit rate 1.1% among 290,000. inhibition, % at 13.3 µM. Q8TCT1; in the data active = inhibition above about 60%
NRP1-CendR mod: alters CendR peptide binding to human NRP-1 | hit rate 0.85% among 360,000 | O14786 | inhibition, % at 25 µM | FAM-RPARPAR peptide binding to NRP-1, fluorescence polarization | AID 602438;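 active = inhibition or corrected inhibition above about 18%, plus a signal ratio from 0.5 to 1.5, limit read from the data, passing the limit was not always enough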
Rpn11 block: Rpn11 (human) deubiquitinase inhibition; human 26S proteasome, Ub4-pepOG fluorescence polarization; 20S core pre-blocked with epoxomicin; hit rate 0.59% among 360,000; inhibition, % at 20 µM; AID 588493;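 active = inhibition at 20 µM, scaled to each plate's controls, above about 33%, limit read from the data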
CTSL1 counter: counter-screen for PFM18AAP inhibitors: inhibitors of F. hepatica cathepsin L1. recombinant F. hepatica cathepsin L1, Z-Leu-Arg-MCA fluorescence. inhibition, % at 5.96 µM. hit rate 0.49% among 300,000;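 active = inhibition above the mean of all tested compounds plus 3 SD, set per screening campaign, cut at about 17% in these data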;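 also: 0% = plate median of test compound wells and 100% = 1 µM Z-Phe-Ala-diazomethylketone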
TPT1 inh: C. albicans TPT1 enzyme inhibition | hit rate 0.81% among 300,000 | inhibition, % at 5 µM | recombinant caTPT1, FP RNA substrate dephosphorylation;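 active = inhibition above the mean of all tested compounds plus 3 SD, set per screening campaign, cut at about 24% in these data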;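 also: plate controls were DMSO alone for no effect and ferristatin control at 100 nM for full effect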
* marks the source's active call; other numbers are inactive results; nt = no result given.

SMILES	HNF4A DNA FP	PHOSPHO1 inh	NRP1-CendR mod	Rpn11 block	CTSL1 counter	TPT1 inh
Cn1cnc2c1c(=O)[nH]c(=O)n2C	nt	31	nt	nt	1	1
O=C1/C(=C/c2ccco2)SC(=S)N1c1cccnc1	-67	61*	-22	nt	nt	nt
COC(=O)c1sccc1-n1cccc1C(=O)C(=O)N1CCOCC1	40*	33	6	-10	4	1
CNC(=O)Cn1ncc2c(C)n(Cc3ccc(C)cc3)c(C)c2c1=O	-3	-34	15	4	0	0
O=C1Cc2ccccc2C(=O)N1CCc1ccccc1	3	22	11	-1	67*	2
Cn1c2ccccc2c2c(C(=O)O)cn(C3CCCC3)c(=O)c21	-3	22	15	5	18*	-2
Cn1cnc([N+](=O)[O-])c1Sc1nc(N)nc2c1ncn2C1CC(O)C(CO)O1 (centres undefined)	1	nt	-9	13	nt	nt
CCOC(=O)C1CCN(S(=O)(=O)c2cccc(-c3cn4ccccc4n3)c2)CC1	4	84*	0	0	4	4
COC(=O)c1sccc1NC(=O)Cc1ccc(Br)cc1	-2	-17	-2	-9	-3	0
CCN(CC(=O)Nc1ccc2c(c1)OCCO2)C(=O)/C=C/c1ccc(OC)cc1OC	-2	62*	7	-7	3	-4
COCCCNc1nc2nonc2nc1N1CCC(C(C)N2CCOCC2)CC1 (centres undefined)	-1	70*	2	-6	5	-2
CN(C)CCNC(=O)/C=N/O	-2	9	0	-1	-3	-1
O=c1c(=Nc2ccccc2O)c(=O)c2ccccc12	-1	30	4	12	33*	-1
CCC1CCCCN1CCCNC(=O)C1CC(=O)N(CCc2ccccc2)C1 (centres undefined)	-3	32	-1	-4	28*	-3
COc1ccc(-n2cnnc2SCC(=O)N2CCN(c3ccccc3)CC2)cc1	0	93*	3	4	0	7
Cc1ccc(NC2=C(Cl)C(=O)OC2OC(=O)c2ccco2)c(C)c1 (centres undefined)	-4	nt	2	0	48*	3
COc1cc2c(cc1NC(=O)COC(=O)CNC(=O)c1ccccc1)oc1ccccc12	2	41	-9	2	24*	0
O=C(CCC1CCCCC1)Nc1cccc(C(=O)Nc2ccc(C(=O)O)cc2)c1	-1	nt	5	1	8	1
CCN(CC)C(=O)CSc1nnc([C@@H](N)Cc2ccccc2)o1	-2	7	1	0	44*	-4
Cc1c(C)c2c(OCC(=O)N3CCC(C(N)=O)CC3)cc3c(c2oc1=O)CCC(C)(C)O3	4	29	4	-4	0	0
CC(C)Cn1c(-c2csc3ccccc23)n[nH]c1=S	2	106*	1	1	4	3
COC(=O)C1=C(C)OC(N)=C(C#N)C1c1ccccc1F (centres undefined)	0	-7	-14	-4	-4	1
COc1ccc(CNC(=O)/C=C/c2cc([N+](=O)[O-])ccc2OC(F)F)cc1	-1	17	-2	-5	0	-2
OCC[C@H]1C[C@H](O)[C@@H](O)[C@]2(CCCO2)O1	-3	nt	38*	0	-1	-1
CC(NC(=O)COC(=O)c1ccc([N+](=O)[O-])s1)c1ccccc1 (centres undefined)	-2	-7	-21	2	33*	0
SMILES	HNF4A DNA FP	PHOSPHO1 inh	NRP1-CendR mod	Rpn11 block	CTSL1 counter	TPT1 inh
CCC(C)[C@H](N)c1nnc(SCC(=O)Nc2ccc(C)cc2C)o1 (some centres undefined)	2	22	12	-5	32*	-3
O=C(NCC(O)c1ccccc1)c1cccs1 (centres undefined)	-2	29	-4	-6	-3	0
O=C(O)c1ccc(CN2C(=O)CSC2=S)cc1	2	71*	-24	22	8	3
Cc1snc(SCc2cccc(Cl)c2)c1C#N	0	24	20	-1	2	-2
COCCCNC(=O)C[C@H]1C[C@H](C(=O)N(C(C)C)C(C)C)[C@@]2(C)c3[nH]c4ccc(Cl)cc4c3CCN2C1=O	5	nt	-4	-1	nt	nt
CNC(=O)C(=O)NCC1OCCN1S(=O)(=O)c1ccc([N+](=O)[O-])cc1 (centres undefined)	1	-10	-2	-16	-3	0
COc1cc(/C=N/NC2=NC(C)(C)Cc3ccccc32)cc(OC)c1OC	0	51	-2	-3	3	0
COc1ccccc1NC(c1cccnc1)c1ccc2cccnc2c1O (centres undefined)	0	63*	-7	20	7	-4
Cc1ccc(S(=O)(=O)/N=C2\C=C(NS(=O)(=O)c3ccccc3)C(=O)c3ccccc32)cc1	1	nt	65*	6	nt	nt
Cc1ccc(Oc2coc3cc(O)ccc3c2=O)cc1	1	42	3	14	2	-1
Cc1c(NC(=O)CSc2nncn2-c2ccccc2)c(=O)n(-c2ccccc2)n1C	2	nt	-5	-3	3	1
O=C(C(=O)N1CCN(c2cccc(Cl)c2)CC1)c1cn(CC(=O)N2CCOCC2)c2ccccc12	-1	12	32*	4	-1	-2
Cc1c(C(=O)NCc2ccc3c(c2)OCCO3)sc(=O)n1Cc1ccc(S(=O)(=O)N(C)C)cc1	2	nt	-8	-3	nt	nt
Cc1nc2ccccc2c(=O)n1/N=C/c1ccccc1	-1	13	7	-6	0	-2
COCCNC(=O)C1Cc2cc(S(=O)(=O)N3CCCC3)ccc2N1C(C)=O (centres undefined)	4	28	24*	4	-2	4
O=C(Cn1cccc1C(=O)c1ccccc1)NCCC1=CCCCC1	2	16	23*	0	5	0
Cc1cc(C)nc(SCC(=O)NC2=NN=C(c3ccc(Br)cc3)CS2)n1	2	37	-8	22	2	-2
CCOc1ccc(NC(=S)N2CCC(NC(=O)c3ccco3)CC2)cc1	4	43	4	1	4	1
CCOC(=O)C1=C(C)OC2(O)c3ccccc3C(=O)C12O (centres undefined)	1	24	6	15	59*	1
Clc1nc2sccn2c1/C=N/n1cnc2ccccc21	-1	5	-8	31	-3	0
CC(=O)N1CCC(C(=O)N2c3ccccc3N=C(c3ccc4c(c3)OCO4)C2C(=O)NCc2ccccc2)CC1 (centres undefined)	-2	nt	-5	nt	nt	nt

Bioassay records as filed in PubChem BioAssay.
